Where “and” joins values, the source holds several entries; their conditions need not be identical. Equal entries are not always repeated. This is part of a sample that, as a whole, favours compounds with a hit. Of some 83,000 tested, about 20% had one in any assay.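 Cell lines were cultured in 96-well plates, exposed to a single compound concentration, and assessed for percent growth 48 hours later.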 Calls of active or inactive are those of the source.

One test deals with TK-10 renal. The experiment in a line: NCI-60 one-dose screen, 48 h (100 = growth as untreated, 0 = no growth, -100 = all killed). As to conditions: 2.5 µM. Here is the method: Growth inhibition of the TK-10 human tumor cell line is measured as a screen for anti-cancer activity. Cells are grown in 96 well plates and exposed to the test compound for 48 hours. Compounds are tested at a single concentration, which is 10^-5 M for most compounds. The reported endpoint is percent growth (GI% or GIPRCNT), where numbers from 0 - 100% represent growth inhibition, and numbers from -100% - 0 represent cell death. For example, a value of 40 represents 60% growth inhibition. A value of 0 means no net growth occurred over the course of the experiment. A value of -40 indicates 40% of cells at the beginning of the experiment died by the end of the experiment. A value of -100 means all cells are dead at the end of the experiment.
NCI-60 Human Tumor Cell Lines Screen was performed using the standard one-dose NCI protocol, which is described in more detail at https://dtp.cancer.gov/discovery_development/nci-60/default.htm.
Compounds with GIPRCNT values below 10 were considered active. Activity score was based on GIPRCNT using the following formula: […]
Score is 0 for GIPRCNT values of 100 or above, 50 for GIPRCNT values of 0, and 100 for GIPRCNT values of -100.
As for `Cc1c(N)nc([C@H](CC(N)=O)NC[C@H](N)C(N)=O)nc1C(=O)N[C@H](C(=O)N[C@H](C)[C@@H](O)[C@H](C)C(=O)N[C@H](C(=O)NCCc1nc(-c2nc(C(=O)NCCC[S+](C)C)cs2)cs1)[C@@H](C)O)C(OC1OC(CO)C(O)C(O)C1OC1OC(CO)C(O)C(OC(N)=O)C1O)c1cnc[nH]1` (some centres not stated), the growth was 89.5% (inactive).

Still in this test, the particulars now being: 10 µM.
For `Oc1cccc2cccnc12`, the growth was 113% (inactive) and 98.5% (inactive) and 104% (inactive).

For the molecule `CO[C@H](/C(C)=C/C=C/C(C)=C/c1coc(C)n1)[C@H](C)[C@H]1C[C@@H](O)[C@@]2(C)O[C@H]2/C=C/[C@@H](C)[C@@H]2C[C@@H](CC(=O)O2)C[C@H]2O[C@@H]2C(=O)O1`, the growth is 37.2% (inactive).

For the molecule `CC[C@@]1(O)C[C@H](OC2CC(N(C)C)C(OC3CC(O)C(OC4CCC(=O)C(C)O4)C(C)O3)C(C)O2)c2c(cc3c(c2O)C(=O)c2c(O)ccc(O)c2C3=O)[C@H]1C(=O)OC` (some centres not stated), the growth is 6.04% (active).

For `COc1ccc(OC)c(/C=C/[N+](=O)[O-])c1`, the growth was -31.9% (active).

Take `CCOC(=O)C(NC(=O)C(Cc1ccc(N(CCCl)CCCl)cc1)NC(C)=O)C(C)C` (configuration not stated): the growth is 95.5% (inactive).

For the molecule `C[C@H]1CCC/C=C/[C@@H]2C[C@H](O)C[C@H]2[C@H](O)/C=C/C(=O)O1`, the growth was -31.1% (active).

Regarding `Cc1ccc(C(=O)OC(C(=O)O)C(OC(=O)c2ccc(C)cc2)C(=O)O)cc1` (configuration not stated) (tested in a mixture with another compound), the growth was 93.2% (inactive).

For the molecule `S=C(SSC(=S)N1CCCCC1)N1CCCCC1`, the growth is 109% (inactive).

For the molecule `COc1ccccc1/C=C(/C)[N+](=O)[O-]`, the growth was 75.2% (inactive) and 95% (inactive).

As for `COc1cccc2c1cc([N+](=O)[O-])c1c(C(=O)O)cc3c(c12)OCO3`, the growth was 30.8% (inactive) and 99.6% (inactive).

For `CC1=C(CO)C2=C(C)C3(CC3)[C@@](C)(O)C(=O)C2=C1`, the growth was -23.3% (active).

Take `Cc1cc(N=Nc2ccccc2C)ccc1N`: the growth was 124% (inactive).

On to `COC1=C(C)C(=O)C2=C(C1=O)C(CO)N1C(C#N)C3CC4C(C1C2N1CCOC41)N3C` (configuration not stated), for which the growth was -28.8% (active).

In the case of `NCCc1ccc(OCc2ccccc2)c(OCc2ccccc2)c1`, the growth was 107% (inactive).

As to `CCC1(O)CC(OC2CC(N(C)C)C(OC3CC4OC5CC(=O)C(C)OC5OC4C(C)O3)C(C)O2)c2c(cc3c(c2O)C(=O)c2c(O)ccc(O)c2C3=O)C1C(=O)OC` (configuration not stated), the growth is -28.7% (active).

Take `CN1CCN(c2ccc([N+](=O)[O-])c3no[n+]([O-])c23)CC1`: the growth was -95.4% (active).

For the molecule `O=C1c2ccccc2C(=O)C(Cl)C1Cl` (configuration not stated), the growth was -97.4% (active).

Consider `CC1=C2C(=O)[C@H]3[C@@H](CC=C4C[C@@H](O)CC[C@@]43C)[C@@H]2CC[C@]12O[C@@H]1C[C@H](C)CN[C@H]1[C@H]2C`, for which the growth was 108% (inactive).

For `CC[n+]1c(-c2ccccc2)c2cc(N)ccc2c2ccc(N)cc21`, the growth is 42% (inactive).

In the case of `CC[C@@]1(O)C[C@H](OC2CC(N(C)C)C(O)C(C)O2)c2c(O)c3c(c(O)c2[C@H]1OC1CC(N(C)C)C(O)C(C)O1)C(=O)c1cccc(O)c1C3=O` (some centres not stated), the growth is -24.9% (active).

For the molecule `CCC(=O)OC1CCn2c1nc1c2C(=O)C(C)=C(N2CC2)C1=O` (configuration not stated), the growth was -5.86% (active).

For the molecule `COC1CC(CC2CCC(C)C(C(C)C(=O)O)O2)OC2(OC(C)(C3CCC(C)(C4OC(C5OC(O)(CO)C(C)CC5C)CC4C)O3)CC2C)C1C` (configuration not stated), the growth is 4.27% (active).

Take `Oc1cc[c]([Hg][Cl])cc1`: the growth was 110% (inactive).

As to `CC(=O)O[C@H]1C[C@@H]2OC3C=C(C)CCC3(C)[C@@]1(C)[C@@]21CO1` (some centres not stated), the growth was -18.9% (active) and -20.4% (active).

With `CC[C@](O)(C(=O)O)c1cc2n(c(=O)c1CO)Cc1cc3ccccc3nc1-2`, the growth is 6.69% (active).

For `CC[C@@]1(O)C(=O)OCc2c1cc1n(c2=O)Cc2cc3ccccc3nc2-1`, the growth is -8.5% (active).

As to `C[C@]12CC[C@H](O)CC1=CC[C@@H]1[C@@H]2CC[C@]2(C)C(=O)CC[C@@H]12`, the growth is 96.2% (inactive).

The test is the same for the next values; noted with them: 25 µM.
On to `Cc1c(N)nc([C@H](CC(N)=O)NC[C@H](N)C(N)=O)nc1C(=O)N[C@H](C(=O)N[C@H](C)[C@@H](O)[C@H](C)C(=O)N[C@H](C(=O)NCCc1nc(-c2nc(C(=O)NCCC[S+](C)C)cs2)cs1)[C@@H](C)O)C(OC1OC(CO)C(O)C(O)C1OC1OC(CO)C(O)C(OC(N)=O)C1O)c1cnc[nH]1` (some centres not stated), for which the growth was 42.4% (inactive) and -73.8% (active).

Staying with this test, now noted: 100 µM.
For `S=C(SSC(=S)N1CCCCC1)N1CCCCC1`, the growth is -61.8% (active).

As for `COc1cccc2c1cc([N+](=O)[O-])c1c(C(=O)O)cc3c(c12)OCO3`, the growth was -10.4% (active) and -42.6% (active).

On to `CC1CCC2(NC1)OC1CC3C4CCC5CC(OC6OC(CO)C(OC7OC(CO)C(O)C(OC8OCC(O)C(O)C8O)C7OC7OC(CO)C(O)C(O)C7O)C(O)C6O)CCC5(C)C4CCC3(C)C1C2C` (configuration not stated), for which the growth was -97.4% (active) and -87.3% (active).

(Values after PubChem BioAssay (NCI).)
